“And” between values parts separate entries of the source, which are not always exact repeats. Equal values may be shown once. A number with no mark means an inactive call. The source made the active and inactive calls. No rule for the calls is given here.

In one test the target is L-lactate dehydrogenase (Plasmodium falciparum (isolate CDC / Honduras)) (UniProt Q27743). The test is described as follows: PfLDH activity inhibition – cell lysate, 3D7 strain, counter-screen for P. falciparum growth inhibition project (AID 2304).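 Also: 0% = vehicle and 100% = reference inhibitor.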 The settings on record: P. falciparum 3D7 crude extract, LDH APAD/NBT absorbance; at 2 µM; active compounds read high.
Sequence of L-lactate dehydrogenase (Plasmodium falciparum (isolate CDC / Honduras)) (Q27743 whole entry, looked up): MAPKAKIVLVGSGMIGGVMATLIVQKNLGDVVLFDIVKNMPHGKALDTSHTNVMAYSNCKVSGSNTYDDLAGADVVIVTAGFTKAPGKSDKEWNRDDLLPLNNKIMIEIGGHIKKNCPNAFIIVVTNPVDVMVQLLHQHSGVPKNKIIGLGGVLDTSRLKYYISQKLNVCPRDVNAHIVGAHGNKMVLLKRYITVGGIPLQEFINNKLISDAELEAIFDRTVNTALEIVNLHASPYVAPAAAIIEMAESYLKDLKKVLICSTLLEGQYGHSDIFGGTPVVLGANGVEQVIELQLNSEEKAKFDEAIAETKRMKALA
For the compound `Cc1cccc2[nH]c(-c3ccc(-c4cccc(NC(=O)NCc5cccc(F)c5)c4)cc3)nc12`, the inhibition was 6%.
Turning to `Cc1ccc(NC(=O)NCCCCCN2CCC(c3c[nH]c4ccccc34)CC2)cc1I`, the inhibition is 6%.
Still for that read-out and setting: as for `COc1ccc(Cn2c(SCc3ccc(C)cc3)nc3cc(OC)c(OC)cc3c2=N)cc1Cl`, the figure is 5%; as for `COc1ccc(NC(=O)c2cc(-c3ccc(NC(C)=O)cc3)cnc2N)cc1`, 4%; as for `O=C(NCCc1ccc(Cl)c(Cl)c1)c1ccc(CNC(=O)c2ccc(O)c(-c3ccc(Cl)c(Cl)c3)c2)cc1`, -6%.
Turning to `CCN(CC)C(=NCCCCCCN=C(NC(N)=NCc1cccc(Cl)c1)N(CC)CC)NC(N)=NCc1cccc(Cl)c1`, the inhibition was -8%.
Still for that read-out and setting: in the case of `CNCCNCc1cccc(-c2ccc(-c3nc4ccc(C(F)(F)F)cc4[nH]3)cc2)c1` it was -5%; in that of `COc1ccc(-c2cccc(NC(=O)c3ccc(F)cc3)c2)cc1CNC(C)C`, 1%.
Still for that read-out and setting: in the case of `O=C1Nc2cccc3c2C1(CCCCN1CCC(c2cc4ccncc4[nH]2)CC1)CCC3` (configuration not stated) it was -3%; in that of `O=C(/C=C/c1ccc(Cl)c(Cl)c1)NCCCCCN1CCC(NC(=O)Nc2cccc(C(F)(F)F)c2)CC1`, 4%; in that of `O=C(/C=C/c1ccc(Cl)c(Cl)c1)NC1CCC(CN2CCC(c3c[nH]c4ccncc34)CC2)CC1` (configuration not stated), -1%.
As for `Cc1cc(-c2ccc(O)c(CNC3CCCCC3)c2)cnc1N`, the inhibition is -4%.
Turning to `O=C(Nc1cccc(-c2ccc(-c3nc4ccc(F)cc4[nH]3)cc2)c1)c1cccnc1`, the inhibition is -4%.
For the compound `COc1ccc2ncc(F)c(CCN3CC[C@H](NCc4cc5c(s4)CCCN5)[C@H](O)C3)c2n1`, the inhibition is 0%.
On the same count and under the same terms, in the case of `CN(C)C(=O)C(CC(=O)NCc1ccccc1Cl)N(C)C` (configuration not stated) (tested in a mixture with another compound) it was -3%; in that of `CC(C)Oc1ccc2c(c1)OC(c1ccccc1)(C(F)(F)F)NC2=O` (configuration not stated), -2%; in that of `COc1ccc2ncc(F)c(CCN3CCC(CNC(=O)C(=O)c4c[nH]c5ccccc45)CC3)c2n1`, -6%.
Same read-out and setting: in the case of `COc1ccc(C2C(C(=O)Nc3ccccc3)=C(C)Nc3c(C(=O)Nc4ccccc4)cnn32)cc1` (configuration not stated) it was -1%; in that of `Cc1cccc2[nH]c(-c3ccc(-c4ccc(CN5CCCCC5CO)cc4)cc3)nc12` (configuration not stated), 1%.
Regarding `COc1cc(Cc2cnc(N)nc2N)cc(OCCCCc2nn[nH]n2)c1OC`, the inhibition was 1%.
Same read-out and setting: in the case of `CC(C)(C)NC(=O)COC(=O)c1c2c(nc3ccccc13)C(=Cc1ccc3c(c1)OCO3)CCC2` it was -4%.
As to `CN1CCC(C(=O)Nc2cccc(-c3ccc(-c4nc5ccc(C(F)(F)F)cc5[nH]4)s3)c2)CC1`, the inhibition was 0%.
Still for that read-out and setting: in the case of `COCc1cccc(-c2cc(-c3ccc(S(C)(=O)=O)cc3)cnc2N)c1` it was -2%; in that of `NC(=O)COc1cccc2c1CCN(CCN1CCC(NC(=O)c3ccc(-c4ccc(Cl)cc4)cc3)CC1)C2`, -1%.
On the same count and under the same terms, in the case of `O=c1cc(NCCCNCc2ccc(Cl)c(Cl)c2)[nH]c2cc(Cl)ccc12` it was 1%; in that of `Cn1nccc1C(=O)NCCNCc1ccc(-c2ccc(-c3nc4ccc(C(F)(F)F)cc4[nH]3)cc2)cc1`, -2%; in that of `FC(F)(F)c1cccc(C=NNc2nc3ccccc3[nH]2)c1`, 0%.

System in another test: not listed separately
The test is described as follows: inhibition of 3D7 malaria parasite growth – strain 3D7 (AID 2306).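 Also: 0% = DMSO wells and 100% = chloroquine plus artemisinin control wells.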 The conditions noted are these: P. falciparum 3D7 erythrocytic growth, LDH absorbance, 72 h; at 2 µM; active compounds read high.
As to `CC(=O)N/N=C/[C@H](CCc1ccccc1)NC(=O)[C@H](CC(C)C)NC(=O)c1ccc(OCCN2CCOCC2)cc1`, the growth inhibition is 96% (active).
In the case of `CN1CCN(Cc2ccc(-c3cc4nccc(Nc5ccc(Oc6ccccc6)cc5)c4cc3Cl)o2)CC1`, the growth inhibition is 100% (active).
The same measure, in the same setting: in the case of `Cc1ccc(NCc2cccc(F)c2)cc1S(=O)(=O)N[C@@H]1CCN(C#N)C1` it was 89% (active).
As for `COc1ccc(NC(=O)N2CCN(CCCCCNC(=O)/C=C/c3ccc(C(F)(F)F)cc3)CC2)cc1Cl`, the growth inhibition is 94% (active).
On the same count and under the same terms, in the case of `NC1=NC(c2ccccc2)(c2cccc(O)c2)C(=O)N1CCCc1ccccc1` (configuration not stated) it was 85% (active) and 98% (active); in that of `COc1c(C2CCN(CCCCNC(=O)c3noc(-c4ccc(C#N)cc4)n3)CC2)ccc2c1CCCC2`, 99% (active).
On the same count and under the same terms, as for `Cc1noc(C)c1-c1ccc2c(Nc3ccccc3C(C)(C)C)c(C(=O)NCc3ccc(OC(C)C)cc3)cnc2c1`, the figure is 100% (active); as for `Cc1cc(=O)c(-c2ccc(Oc3cccc(C(F)(F)F)c3)cc2)c(C)[nH]1`, 96% (active) and 97% (active); as for `O=c1cc(NCCCNCc2cc(Cl)cc(Cl)c2OCc2ccccc2)[nH]c2ccccc12`, 91% (active).
Turning to `O=C(NCCCCN1CCC(c2ccc(OC(F)(F)F)cc2)CC1)c1ccc(NC(=O)c2ccc(Cl)cc2)cc1`, the growth inhibition was 99% (active).
Same read-out and setting: in the case of `Cc1cc(NCCC(=O)NCCc2ccccc2)nc(NCCc2ccc(F)cc2)n1` it was 92% (active); in that of `O=C(/C=C/c1ccc(Cl)c(Cl)c1)NC1CCN(Cc2ccc(O)cc2)CC1`, 103% (active); in that of `c1ccc(Oc2cccc(Nc3ccnc4ccccc34)c2)cc1`, 95% (active).
On the same count and under the same terms, in the case of `Cc1cccc2[nH]c(-c3ccc(-c4cccc(NC(=O)NCc5cccc(F)c5)c4)cc3)nc12` it was 94% (active); in that of `Cc1ccc(NC(=O)NCCCCCN2CCC(c3c[nH]c4ccccc34)CC2)cc1I`, 94% (active).
On the same count and under the same terms, as for `COc1ccc(Cn2c(SCc3ccc(C)cc3)nc3cc(OC)c(OC)cc3c2=N)cc1Cl`, the figure is 92% (active).
`COc1ccc(NC(=O)c2cc(-c3ccc(NC(C)=O)cc3)cnc2N)cc1`: the growth inhibition was 98% (active).
The same measure, in the same setting: in the case of `O=C(NCCc1ccc(Cl)c(Cl)c1)c1ccc(CNC(=O)c2ccc(O)c(-c3ccc(Cl)c(Cl)c3)c2)cc1` it was 97% (active); in that of `CCN(CC)C(=NCCCCCCN=C(NC(N)=NCc1cccc(Cl)c1)N(CC)CC)NC(N)=NCc1cccc(Cl)c1`, 99% (active); in that of `CNCCNCc1cccc(-c2ccc(-c3nc4ccc(C(F)(F)F)cc4[nH]3)cc2)c1`, 100% (active).
In the case of `COc1ccc(-c2cccc(NC(=O)c3ccc(F)cc3)c2)cc1CNC(C)C`, the growth inhibition was 83% (active).
Same read-out and setting: as for `O=C1Nc2cccc3c2C1(CCCCN1CCC(c2cc4ccncc4[nH]2)CC1)CCC3` (configuration not stated), the figure is 97% (active) and 99% (active); as for `O=C(/C=C/c1ccc(Cl)c(Cl)c1)NCCCCCN1CCC(NC(=O)Nc2cccc(C(F)(F)F)c2)CC1`, 102% (active); as for `O=C(/C=C/c1ccc(Cl)c(Cl)c1)NC1CCC(CN2CCC(c3c[nH]c4ccncc34)CC2)CC1` (configuration not stated), 100% (active).
The same measure, in the same setting: as for `Cc1cc(-c2ccc(O)c(CNC3CCCCC3)c2)cnc1N`, the figure is 102% (active).
On the same count and under the same terms, as for `O=C(Nc1cccc(-c2ccc(-c3nc4ccc(F)cc4[nH]3)cc2)c1)c1cccnc1`, the figure is 101% (active); as for `COc1ccc2ncc(F)c(CCN3CC[C@H](NCc4cc5c(s4)CCCN5)[C@H](O)C3)c2n1`, 96% (active).
On to `CN(C)C(=O)C(CC(=O)NCc1ccccc1Cl)N(C)C` (configuration not stated) (tested in a mixture with another compound), for which the growth inhibition is 96% (active).
Same read-out and setting: as for `CC(C)Oc1ccc2c(c1)OC(c1ccccc1)(C(F)(F)F)NC2=O` (configuration not stated), the figure is 101% (active); as for `COc1ccc2ncc(F)c(CCN3CCC(CNC(=O)C(=O)c4c[nH]c5ccccc45)CC3)c2n1`, 103% (active).
Same read-out and setting: as for `COc1ccc(C2C(C(=O)Nc3ccccc3)=C(C)Nc3c(C(=O)Nc4ccccc4)cnn32)cc1` (configuration not stated), the figure is 85% (active); as for `Cc1cccc2[nH]c(-c3ccc(-c4ccc(CN5CCCCC5CO)cc4)cc3)nc12` (configuration not stated), 100% (active); as for `COc1cc(Cc2cnc(N)nc2N)cc(OCCCCc2nn[nH]n2)c1OC`, 97% (active).
Still for that read-out and setting: in the case of `CC(C)(C)NC(=O)COC(=O)c1c2c(nc3ccccc13)C(=Cc1ccc3c(c1)OCO3)CCC2` it was 90% (active); in that of `CN1CCC(C(=O)Nc2cccc(-c3ccc(-c4nc5ccc(C(F)(F)F)cc5[nH]4)s3)c2)CC1`, 101% (active); in that of `COCc1cccc(-c2cc(-c3ccc(S(C)(=O)=O)cc3)cnc2N)c1`, 98% (active).
Take `NC(=O)COc1cccc2c1CCN(CCN1CCC(NC(=O)c3ccc(-c4ccc(Cl)cc4)cc3)CC1)C2`: the growth inhibition was 92% (active).
The same measure, in the same setting: as for `O=c1cc(NCCCNCc2ccc(Cl)c(Cl)c2)[nH]c2cc(Cl)ccc12`, the figure is 95% (active); as for `Cn1nccc1C(=O)NCCNCc1ccc(-c2ccc(-c3nc4ccc(C(F)(F)F)cc4[nH]3)cc2)cc1`, 100% (active); as for `FC(F)(F)c1cccc(C=NNc2nc3ccccc3[nH]2)c1`, 101% (active).

Source of the values: PubChem BioAssay.
